The results in this text go back to PubChem BioAssay AID602399 (Sanford-Burnham Center for Chemical Genomics, 2012).

The term inhibition denotes the relative decrease from the control value, in per cent.

The whole screen tested about 360,000 compounds, of which about 2,800 (0.78%) were called active. No stated cut-off is given here; in the data, active means inhibition above about 26%; inactive means the rest. Shown is part of a subset that was picked to be rich in actives.

This test deals with Nicotinate-nucleotide adenylyltransferase NadD (Staphylococcus aureus N315). Description: S. aureus NadD enzyme activity blockers – biochemical, colorimetric, uHTS, primary screen (AID 602399). The following applies: purified NadD enzyme, colorimetric absorbance read-out; at 20 µM; stronger effect = higher value.
For `CCCCNS(=O)(=O)c1ccc(S(=O)(=O)n2cnc3ccccc32)cc1`, the inhibition was 0.725% (inactive). For the molecule `COc1ccc(NC(=O)COc2ccc(C(=O)OCC(=O)N(C)C3CCS(=O)(=O)C3)cc2OC)cc1` (stereo unspecified), the inhibition is -2.63% (inactive). In the case of `COC(C(=O)Nc1ccc(S(=O)(=O)Nc2ccc(C)c(C)c2)cc1)c1ccccc1` (stereo unspecified) it was -2.66% (inactive); in that of `N#CC1=C(SCc2ccc(C#N)cc2)N=C(N)C(c2nc(-c3ccccc3)cs2)C12CCCCC2` (stereo unspecified), 39.1% (active). As to `COc1ccc(Br)cc1/C=N/Nc1ccc(S(=O)(=O)Nc2ccccc2C(=O)O)cc1[N+](=O)[O-]`, the inhibition is 37.4% (active). With `O=C(Nc1ccc(OCCO)cc1)c1csc([C@H]2C[C@H](O)[C@@H](CO)O2)n1` the figure was -8.65% (inactive); with `CCCCNC(=O)C[C@@H]1C[C@@]2(C(=O)OCC)CCC=C2N(Cc2cccc3ccccc23)C1=O`, -3.88% (inactive).

With `CCOc1ccc(C(=O)NC2CCN(C(=O)Nc3ccccc3OC)CC2)cc1`, the inhibition was 2.23% (inactive). With `COc1ccccc1C(=O)NCC(=O)OCC(=O)Nc1nnc(-c2ccccc2)o1` the figure was 10.3% (inactive). Consider `Cn1c(SCC(=O)N/N=C/c2ccc(O)c(O)c2)nc2ccccc21`, for which the inhibition was -4.08% (inactive). With `CCOc1cc(/C=C2/N=C(c3ccc(C(C)(C)C)cc3)OC2=O)cc(Cl)c1OS(C)(=O)=O` the figure was 71.7% (active).

In the case of `O=C1/C(=C/c2coc3ccc(O)cc3c2=O)SC(=S)N1c1ccccc1`, the inhibition was 44.8% (active). `Cc1ccc(S(=O)(=O)NCC(=O)N(CC(=O)NC(C)(C)C)Cc2cccs2)cc1`: the inhibition is -3.65% (inactive). In the case of `CN(C(=O)COC(=O)c1cc(-c2ccco2)nc2ccccc12)C1CCS(=O)(=O)C1` (stereo unspecified) it was 87.6% (active); in that of `Cc1ccc(C(=O)NNc2ncnc3ccccc23)cc1`, -2.31% (inactive). In the case of `CCCCn1c(N)c(N(CCOC)C(=O)c2oc3ccc(OC)cc3c2C)c(=O)[nH]c1=O` it was -3.15% (inactive); in that of `CCCc1cc(=S)n2c([nH]c3ccccc32)c1C#N`, 11.9% (inactive). With `Cc1ccc(/C=C/C(=O)Nc2ccc([N+](=O)[O-])c(NC(=O)/C=C/c3ccc(C)o3)c2)o1` the figure was 47.9% (active); with `C/C(=N\NC(=O)c1cc(-c2ccc(O)cc2)nc2ccccc12)c1cccnc1`, 5.99% (inactive); with `CC1(C(=O)NCc2ccc3c(c2)OCO3)CCN1C(=O)Cc1cccc2ccccc12` (stereo unspecified), -4.65% (inactive).

Take `O=C(COc1ccc([N+](=O)[O-])cc1)Nc1cccc(C(=O)Nc2ccccc2C(=O)O)c1`: the inhibition was -2.45% (inactive). In the case of `O=C(Cc1ccc(-n2c(=O)[nH]c3ccccc3c2=O)cc1)N1CCN(c2cccc(Cl)c2)CC1` it was 6.86% (inactive); in that of `CC(c1ccccn1)N(C)C(=O)c1ccc2nc(Cc3cccc(Cl)c3)oc2c1` (stereo unspecified), -8.59% (inactive).

As to `Cc1ccc(Cc2nnc(SCC(=O)Nc3ccccc3C)[nH]c2=O)cc1`, the inhibition is 2.18% (inactive). For the molecule `O=C(COC(=O)c1ccccc1)Nc1ccccc1Sc1ccccc1`, the inhibition was -7.21% (inactive). In the case of `Cc1nn2c(c1-c1ccccc1)N=C(c1ccco1)CC2c1ccccc1` (stereo unspecified) it was 35.5% (active); in that of `Cc1cccn2c(=O)c3cc(C#N)c(=NC(=O)c4cccnc4)n(CC4CCCO4)c3nc12` (stereo unspecified), 0.191% (inactive); in that of `CCOC(=O)c1cn(CC)c2cc(F)c(F)cc2c1=O`, -0.618% (inactive). With `Cc1nc(N2CCC(C)CC2)c2c(C)c(C(=O)Nc3cc(F)ccc3C)sc2n1` the figure was 7.17% (inactive); with `CCOc1cc(/C=C2\C(=N)N3N=C(C)SC3=NC2=O)ccc1OCCOc1ccccc1`, 22.4% (inactive); with `COC(=O)c1ccc(C2NC(=O)NC(C)=C2C(=O)N(C)C)cc1` (stereo unspecified), -2.37% (inactive).

On to `Cc1c(OC(C)C(=O)N[C@@H](Cc2ccccc2)C(=O)O)ccc2c3c(c(=O)oc12)CCCC3` (stereo partly specified), for which the inhibition was 3.9% (inactive). Turning to `Cc1ccc2nc(SCC(=O)N3CC(C)OC(C)C3)nc(=O)n2c1` (stereo unspecified), the inhibition is -2.71% (inactive). In the case of `Cc1ccc(Nc2nc(-c3sc(NC(=O)c4ccccc4)nc3C)cs2)cc1` it was 36.9% (active). In the case of `Cn1ncc([N+](=O)[O-])c1C(=O)Nc1cc(Cl)ccc1Cl` it was -3.19% (inactive); in that of `Nc1ncnc2c1cnn2C1CC(O)C(CO)O1` (stereo unspecified), 4.49% (inactive); in that of `CC1=CC2=NC(=O)/C(=C/c3coc4ccccc4c3=O)C(=N)N2O1`, -6.03% (inactive). With `O=C(NCc1ccncc1)c1ccc(NS(=O)(=O)c2cccc([N+](=O)[O-])c2)cc1` the figure was -1.63% (inactive); with `COc1ccc(OC)c(C(=O)c2coc3ccc(O)c(CN4CCOCC4)c23)c1`, 36.3% (active); with `CN1CCN(CC#CCC2(O)c3ccccc3-c3ccccc32)CC1`, -2.12% (inactive). In the case of `COC(=O)CC(CC(=O)OC)n1cccc1`, the inhibition is -1.87% (inactive). With `Cc1ccc(C(=O)N/C(=C\c2cn(C)c3ccccc23)C(=O)N2CCN(C)CC2)cc1` the figure was -3.04% (inactive). In the case of `CC(C)c1ccc2c(c1)c(SC(C)(C)C)c(CC(C)(C)C(=O)O)n2Cc1ccc(Cl)cc1` it was 31.8% (active); in that of `O=C1OC(NC(=O)c2ccccc2)C(N2CCOCC2)=C1Cl` (stereo unspecified), -2.17% (inactive). With `Nc1nc2c(ncn2[C@@H]2O[C@H](CNS(=O)(=O)N3CCc4ccccc4C3)[C@@H](O)[C@H]2O)c(=O)[nH]1` the figure was 1.88% (inactive). Consider `NS(=O)(=O)c1ccc(NC(=O)COC(=O)c2c3c(nc4ccccc24)/C(=C\c2ccc4c(c2)OCO4)CCC3)cc1`, for which the inhibition is 54.7% (active). In the case of `CC(=O)c1cccc(OCc2cc(C(=O)NC(C)Cc3cccnc3)no2)c1` (stereo unspecified) it was -5.35% (inactive); in that of `O=C(COC(=O)c1ccc(Cl)nc1)NCc1ccc2c(c1)OCO2`, 0.8% (inactive); in that of `COc1ccccc1C(=O)N/C(=C/c1ccco1)C(=O)Nc1ccc(C(=O)O)cc1`, 1.58% (inactive). For `O=C(N1CCOCC1)N(Cc1ccccc1)c1ccccn1`, the inhibition was -0.327% (inactive). In the case of `Cc1cccc(C)c1-n1nnnc1C1(C)CCC(=O)N1CCOc1ccccc1` (stereo unspecified) it was -5.82% (inactive). With `C=CC1=C(C(=O)O)N2C(=O)[C@@H](NC(=O)/C(=N/OCC(=O)O)c3csc(N)n3)[C@H]2SC1` the figure was 94.8% (active); with `Clc1ccccc1CSc1nnc(-c2ccco2)c(-c2ccco2)n1`, 29.3% (active); with `Cc1ccc(C2CC(c3cccc(Br)c3)n3nc(N)nc3N2)cc1` (stereo unspecified), 7.54% (inactive). In the case of `CC(C)(C)c1cc(P(=O)(c2ccccc2)c2ccccc2)ccc1O` it was -3.61% (inactive); in that of `COc1cc(OC)cc(C(=O)NNC(=O)Cc2cccs2)c1`, 10.7% (inactive); in that of `O=C(c1cccc(F)c1)N1CCN(c2ccc([N+](=O)[O-])c(N3CCCCC3)c2)CC1`, -9.3% (inactive).

`O=C(CCC(=O)N1CCCC1)Nc1ccc([N+](=O)[O-])cc1`: the inhibition was -6.64% (inactive).

In the case of `O=c1c([N+](=O)[O-])cccn1Cc1ccc(F)cc1Cl`, the inhibition was -2.47% (inactive). With `COc1ccc(Cl)cc1C(=O)NNC(=S)NC(=O)/C=C/c1ccco1` the figure was 41.2% (active); with `Cc1[nH]c2ccccc2c1SCC(=O)Nc1nccs1`, -2.1% (inactive); with `c1ccc2c(c1)OC1OC2Oc2ccccc21`, -4.86% (inactive).

On to `CC(=O)N(c1ccc2oc(=O)sc2c1)S(=O)(=O)c1ccc(C)cc1`, for which the inhibition was -4.06% (inactive). With `CC1(Oc2cccc(F)c2)CCN(Cc2ccccc2OC(F)F)C1` (stereo unspecified) the figure was -4.85% (inactive); with `CCOc1cc(/C=N/NC(=O)c2c(C)nc3ccc(Cl)cn23)ccc1O`, -0.152% (inactive); with `Cc1cc(C)c(S(=O)(=O)NN=C2c3ccccc3[C@H]3Cc4csc[n+]4[C@@H]23)c(C)c1`, 44% (active). In the case of `COC(=O)c1ccc2nc(-c3cccc(Br)c3)c(Cc3ccc(OC)cc3C)n2c1` it was 20.8% (inactive); in that of `CCOC(=O)c1ccc(NC(=O)c2c(N)n(C)c(=O)[nH]c2=O)cc1`, -3.34% (inactive). With `O=C(C[C@H]1C/C=C\C[C@@H](NC(=O)OCC2c3ccccc3-c3ccccc32)C(=O)O[C@@H](c2ccccc2)CNC1=O)N[C@H](CO)Cc1ccccc1` the figure was 10.3% (inactive). On to `CCOc1ccc(/C(O)=C2\C(=O)C(=O)N(c3ccc(OC)cc3)C2c2ccccc2[N+](=O)[O-])cc1` (stereo unspecified), for which the inhibition was -0.376% (inactive).

Consider `CCCCCCCC1(C)NC(=O)N(CC(=O)Nc2cc(C)on2)C1=O` (stereo unspecified), for which the inhibition is -7.34% (inactive).

For `Cc1ccc(-n2c(C)cc(/C=N/Nc3ccc([N+](=O)[O-])cn3)c2C)c(C)c1`, the inhibition was 44.4% (active). With `CCCCC[C@H](C)N1C[C@@H](COCc2ccccc2)Oc2cc(N3CCC[C@@H]3CO)ccc2S1(=O)=O` the figure was 1.75% (inactive). In the case of `COc1ccc(/C=C/C(=O)c2c(O)cc(OC)cc2OC)cc1` it was -0.858% (inactive); in that of `COC(=O)[C@@]1(Cc2ccc(OC)cc2)[C@H]2c3cc(C(=O)N4CCCC4)n(Cc4ccc(OC(F)(F)F)cc4)c3C[C@H]2CN1C(=O)c1ccccc1`, 15.7% (inactive); in that of `COC(=O)c1c(NC(=O)COc2ccc(Cl)cc2Cl)sc2c1CC(C)(C)NC2(C)C`, -5.59% (inactive). With `COc1cc(/C=C(\C#N)C(=O)Nc2ccc3ccccc3c2)c([N+](=O)[O-])cc1OC` the figure was 5.18% (inactive); with `Cc1ccc(NS(=O)(=O)c2cc3c(cc2Br)NC(=O)CO3)cc1C`, -3.42% (inactive); with `O=C(c1ccc(CS(=O)(=O)c2ccccc2)o1)N1CCN(c2ccccc2)CC1`, 1.5% (inactive).

Turning to `COC(=O)c1ccc(COc2ccc(/C=C/C(=O)c3ccc(OC)c(CSCC(=O)O)c3)cc2OC)cc1`, the inhibition was 20.9% (inactive). In the case of `C/C(=N\NC(=O)COc1c(C)cccc1C)c1cccs1` it was -5.85% (inactive). Consider `CC(C)C(=O)Nc1c2c(nn1-c1ccccc1)CSC2`, for which the inhibition was -1.75% (inactive). Take `CCCCn1ccnc1C(=O)c1cccc(S(=O)(=O)N2c3ccccc3CC2C)c1` (stereo unspecified): the inhibition is 9.25% (inactive). With `C=CC(=O)Nc1ccc(Nc2ccnc(Nc3ccc(N4CCN(C)CC4)cc3)n2)cc1` the figure was 42.6% (active); with `CN(c1ccccn1)c1ncnc2[nH]ncc12`, -2.6% (inactive). Take `CC(=O)N/C(=N/c1nc(C)cc(C)n1)Nc1ccc(F)cc1F`: the inhibition is -3.78% (inactive).
